# Out of some 38,000 compounds screened, about 1,200 (3.2%) showed an effect of 50% or more. The median lay at about -58%. The full list was thinned out, with strong results kept by preference.
# System: Plasmodium falciparum
# Experiment: Calibr Malaria Delayed Death Assay SOP
# Type: functional, organism-based
# Parameters: scale not given: in the data most compounds retested in dose-response had high values
# Conditions: concentration 4.99e-06 (unit not given; other assays of the set use mol/L)
row,Compound,Percent Effect [%]
1,FC(F)(F)c1n[nH]c2c1CN(CCc1ccccn1)CC2,-42.86
2,Fc1ccc2c(c1)C1(CCNCC1)CC2OCC1CC1 (configuration not stated),69.13
3,Cc1n[nH]cc1CNCC(O)c1ccc(F)c(F)c1.Cl (configuration not stated),-33.27
4,CC(=O)N1CCC(c2nc3ccc(-c4ccnn4C)cn3n2)CC1.O=C(O)C(F)(F)F,-57.67
5,CN1CCC/C1=N\S(=O)(=O)c1ccc(NC(=O)c2ccsc2)cc1,-6.415
6,Cc1nc(C)n(CC2CCCN(Cc3nc(-c4ccco4)no3)C2)n1 (configuration not stated),-26.23
7,CCN1CCCC2(CCN(Cc3nnc(C4CC4)o3)C2)C1=O (configuration not stated),-40.49
8,CCOc1cccc(C(=O)N(CCC#N)Cc2ccccn2)c1,-89.54
9,CC1CN(c2ncccc2C(=O)N[C@@H]2CCCc3ccccc32)CCN1 (some centres not stated),43.77
10,O=C1N(Cc2ccc(F)c(F)c2)CCCC1(O)CNCc1ncc[nH]1 (configuration not stated),-127.8
11,Fc1ccc2[nH]c(C3CCCN3Cc3c[nH]cn3)nc2c1 (configuration not stated),80.29
12,COCCn1ccc2c(C(=O)Nc3nc4c(s3)CCC4)cccc21,-233.3
13,CC(O)CN1CCC(CN(C)CCC(=O)NC2CCCC2)CC1 (configuration not stated),-87.19
14,COCCN(Cc1ccoc1)S(=O)(=O)c1cccc(C(F)(F)F)c1,-154.4
15,CCCNC(=O)CCNC(=O)c1sc2ccc(F)cc2c1C,-59.54
16,CN(C)CCNC(=O)c1nc2c(s1)CCCN2C(=O)C1CC1.O=C(O)C(F)(F)F,21.8
17,COc1cccc(Cl)c1-c1cc(CN)ccc1F,65.68
18,COc1cccc(CNCCNS(=O)(=O)Cc2ccccc2)c1,54.45
19,CC1CCN(Cc2ccc(CNC(=O)c3ccn(C)c(=O)c3)cc2)CC1,-16.27
20,CN(C)c1cc(CNCc2ccc(N3CCOCC3)cc2)ccn1,-42.2
21,CNC(=O)C1CCN(c2nc3nc[nH]c(=O)c3s2)CC1,-123.8
22,Cc1ccc(S(=O)(=O)CCC(=O)N(C)Cc2cnn(C)c2)cc1,-22.92
23,CC(C)c1nn(C)c(N(C)C)c1CNCc1cccc2c1OCO2,16.39
24,Cn1cc(CN2C[C@H]3CCC[C@@]3(COc3ccccn3)C2)cn1.O=C(O)C(F)(F)F.O=C(O)C(F)(F)F,64.46
25,c1cnn(CC2CCCN2Cc2noc(C3CC3)n2)c1 (configuration not stated),-115.2
26,CC(CN1CC[C@@H]2CCCC[C@@H]2C1)n1cnc2ccccc21 (some centres not stated),-12.48

row,Compound,Percent Effect [%]
1,CCc1ccccc1OCCN1C[C@@H](NS(C)(=O)=O)[C@H](C(C)C)C1,45.03
2,Cc1cc(NC(=O)CCN2CCCCC2Cn2cccn2)no1 (configuration not stated),-23.88
3,Cn1cc(CN2CCC3(CC2)CC(Nc2nccs2)CO3)cn1.O=C(O)C(F)(F)F (configuration not stated),-11.64
4,O=C(C1CCOC1)N1C[C@H]2CN(Cc3cccnc3)C(=O)[C@H]2C1.O=C(O)C(F)(F)F (some centres not stated),-57.45
5,C[C@@H]1CN(C2(C(=O)N3CCSCC3)Cc3ccccc3C2)C[C@H](C)O1,-246.9
6,CN(C)CCN1CCC(NC2CSCCc3ccccc32)CC1 (configuration not stated),75.4
7,O=C(c1c[nH]nn1)N1CCCC1C1CCCCC1 (configuration not stated),48.49
8,Fc1ccc(C2CN(CCc3ccncc3)CCO2)cc1 (configuration not stated),-59.94
9,Cc1[nH]ncc1C(C)NCc1ccc(F)cc1 (configuration not stated),-52.77
10,O=C(COCCOc1ccccc1)NC1CCN(c2ncccn2)CC1,-10.36
11,O=C(Nc1ccccc1Oc1cccc(F)c1)C1CCS(=O)(=O)C1 (configuration not stated),-81.74
12,CC(C)n1ncc2c1NC(=O)CC21C(=O)Nc2cc(Cl)cc(Cl)c21 (configuration not stated),-81.88
13,CC(NCC1CCN(CCO)CC1)c1ccc(C(F)(F)F)cc1 (configuration not stated),88.54
14,COC(=O)c1cc(C)nc(N2CCN(Cc3ccn(C(C)C)c3)CC2)n1,-8.689
15,CC(O)CN1CCC(CNCc2cn(-c3ccccc3)nn2)CC1 (configuration not stated),-67.96
16,CCOc1ccnc(N2CCCN(c3nc(C4CC4)ns3)CC2)n1,50.17
17,CN(Cc1ccncc1)Cc1nccn1Cc1ccccc1,-44.2
18,Cc1nc(N2CCCC2)ccc1NCc1ccccn1,-6.068
19,COC1CCN(C(=O)C2CCCC2)CC(=O)N(C)c2ccccc21 (configuration not stated),-134
20,O=C(NCC1CCOC1)c1csc(-c2ccc(F)cc2)n1 (configuration not stated),-133.9
21,CN1CCCC1CCn1ccnc1-c1nc(-c2ccccc2)no1 (configuration not stated),57.38
22,CC(C)c1cc(NC(=O)c2ccncc2)[nH]n1,-141
23,O=C(CNC(=O)C1(c2ccc(F)cc2F)CCC1)Nc1cccnc1,-130.4
24,CCN1CCC2(CC1)CC(NCc1cccs1)c1ccccc1O2.O=C(O)C(F)(F)F.O=C(O)C(F)(F)F (configuration not stated),85.8
25,CN(C)c1ncc(CNC(=O)Nc2ccccc2F)n1C,-31.3
26,Cc1n[nH]cc1CNCC1(c2ccc3c(c2)OCO3)CCOCC1.Cl,-41.06

row,Compound,Percent Effect [%]
1,CNC(=O)CN(C(=O)c1ccc(SC)o1)c1cccc(F)c1,-133.7
2,CC(NCCCN1CCCC1=O)c1ccc(F)cc1N(C)C (configuration not stated),-66.62
3,Nc1ccc(C(=O)N2C[C@@H]3CC[C@H](C2)N(Cc2ccccc2)C3)cn1,-23.45
4,c1coc(-c2nc3c(c(NCc4n[nH]c5c4CCC5)n2)CCNCC3)c1,20.11
5,CCc1cnc(N)nc1NCCCn1nc(C)nc1C,-48.25
6,Cc1cccc(NC(=O)c2sc(C)nc2C)n1,-70.67
7,COc1ccc(NC(=O)Cn2nc(C)c(C(C)=O)c2C)cc1,89.56
8,Cc1noc(C)c1CN1CC[C@H]2OCC[C@@]2(C(=O)NC2CCCC2)C1.O=C(O)C(F)(F)F,8.677
9,Cc1cc(C)c2[nH]c(C(=O)NCCN3CCCC3=O)c(C)c2c1,-119.1
10,COC(=O)c1cc2c(=O)n(C3CC3)ccc2nc1C,-61.53
11,C[C@@H]1CN(Cc2cn(C)nc2-c2ccccc2F)C[C@H](C)O1,-119.2
12,CN(C)C(=O)CN1CCC2(COCc3cnc(N4CCOCC4)nc32)C1.O=C(O)C(F)(F)F (configuration not stated),13
13,CC(C)Cn1ncc(C(=O)NS(=O)(=O)C2CCCC2)c1C1CC1,-142.6
14,CSCC(=O)N1CCOC(c2nc(C(C)(C)C)n[nH]2)C1 (configuration not stated),-128.5
15,CC(C)COCCNC1CCN(c2ccccn2)CC1,60.11
16,O=C(C1CCOC1)N1CCN(Cc2cccnc2)c2ncccc2C1 (configuration not stated),-57.83
17,O=C(Nc1cnc(Oc2ccccc2)nc1)C1CC1,-34.92
18,O=C(C1CCOCC1)N1CC[C@@H](N2CCOCC2)[C@@H]1Cc1ccccc1,3.107
19,CN(Cc1ccsc1)C(=O)CNC(=O)N1CCc2ccccc2C1,-30.75
20,Cc1ccsc1CN(CCN(C)C)C(=O)c1cc2ccccc2[nH]1,-0.6518
21,CCn1ccnc1CNCC1CCN(CC(O)c2ccccc2)CC1 (configuration not stated),-30.37
22,CCCN(CCC)C(=O)c1cnn(C)c1C,-133.3
23,CCC[C@H]1CN(C(=O)c2ccc3[nH]c(CO)nc3c2)C[C@@H]1N,-26.19
24,COc1ccccc1CCNC(=O)NCC(=O)Nc1cccnc1,-188.8
25,O=C(CCn1ccnn1)N1CCCC(n2cncn2)C1 (configuration not stated),-95.7
26,CN(C)[C@@H]1CCN(S(C)(=O)=O)[C@H]1Cc1ccccc1,16.37

row,Compound,Percent Effect [%]
1,Cc1nc(CCN)cc(N(C)Cc2nc3ccc(F)cc3[nH]2)n1,-113.9
2,COCCN(CC1CCCN(C2Cc3ccccc3C2)C1)C(=O)COC (configuration not stated),37.76
3,CC(C)CCOc1ccc(C(C)NC(=O)CSCC(N)=O)cc1 (configuration not stated),-21.89
4,COCCCC1(C(=O)O)CCCN(C(=O)c2ccc(Cl)cc2F)C1 (configuration not stated),-104.4
5,CN(C)C1Cc2ccccc2N(S(=O)(=O)c2cccc(C#N)c2)C1 (configuration not stated),75.93
6,COc1cccc(C(c2c(C)n[nH]c2O)c2c(C)n[nH]c2O)c1OC,-4.815
7,Cc1cccc(CN2C[C@@H]3CCCO[C@@H]3[C@H](Nc3ccccn3)C2)n1,55.52
8,CC(C)C(C)N(C(=O)Cn1nc2n(c1=O)CCCCC2)C1CC1 (configuration not stated),-123.2
9,C[C@@H]1CN(c2nc3c(cc2C(N)=O)CCC3)C[C@@]1(O)C1CCC1,-102.5
10,O=C(Cn1cc(C2CC2)nn1)N(Cc1cccs1)CC1CCCO1 (configuration not stated),-9.508
11,CN1CCOC(CNCC(=O)NCCC2=CCCCC2)C1 (configuration not stated),-80.77
12,CCc1ccc(CN(CCN(C)C)Cc2ccc(C)s2)nc1,91.79
13,CCOc1nn(CC)cc1-c1nnc(SCc2cccnc2)n1C,-73.46
14,CCC(=O)N1CCC2(CCN(Cc3cccc(F)c3)CC2)CC1.O=C(O)C(F)(F)F,-165.1
15,COc1cccc(N2CCN(Cc3ccc4ccn(C)c4c3)CC2=O)c1,-24.12
16,CC1CCN(C(=O)C(C)Oc2ccc3c(c2)OCO3)CC1 (configuration not stated),-27.65
17,CO[C@H]1CNC[C@@H]1NC(=O)c1cc(C)nc2c(C)c(C)ccc12,-1.359
18,Cc1cc(Cl)ccc1S(=O)(=O)NCC(C)N1CCN(C)CC1 (configuration not stated),73.33
19,I.c1cc2c(cc1C1(CNC3=NCCN3)CCCC1)OCCO2,80.88
20,O=C(O)C(F)(F)F.c1cncc(N2CCC3(CCCN(c4ccncc4)C3)CC2)c1,46.04
21,CNC(=O)[C@@H]1CC[C@@H]2[C@@H](CCN2Cc2cn(C)c3ccccc23)O1.O=C(O)C(F)(F)F,-13.73
22,COc1ccccc1C1(CNc2ncc(S(N)(=O)=O)s2)CC1,-83.98
23,COc1cccc(CNc2nc(C)cc(C)n2)c1OC,-94.43
24,Cc1cccc(CN2CCc3ncnc(N4CCN(C)CC4)c3CC2)n1.O=C(O)C(F)(F)F.O=C(O)C(F)(F)F,-236.1
